Records with an inconclusive call do not appear. Entries that show only a call come without a potency. Values without a mark were called inactive. Activity calls are given as the source filed them. Unless noted, calls come from the whole dose curve; as a rule, active = well fitted curve in the direction sought with a large enough effect in the repeat runs; inconclusive = weak or mixed curves; inactive = no such curve, though single readings can be large; an effect the other way counts as inactive or inconclusive.
How the values were obtained:
[1] = qHTS assay to identify aromatase inhibitors - cell viability counter screen (AID 743084);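 note: cells stimulated with testosterone during compound exposure; nearly all actives have a fitted effect of over 55% in size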
[2] = target: Aryl hydrocarbon receptor (Homo sapiens) (UniProt P35869); assay: qHTS assay to identify small molecule that activate the aryl hydrocarbon receptor (AhR) signaling pathway (AID 743085); note: nearly all actives have a fitted effect of over 15% in size; note: potency is the fitted concentration of half-maximal effect;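 for activation: HG2L7.5c1 human HepG2 liver cells with stably integrated DRE-driven firefly reporter; series mostly up to about 70 µM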
Procedure, shortened: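 Cell line HG2L7.5c1 (human hepatoma, 20× DRE-luc). Plated, 5 h 37C, compound/DMSO added, 24 h 37C. CellTiter-Fluor 30 min 37C → fluorescence; then ONE-Glo 30 min RT → luminescence.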

[3] = qHTS assay to identify small molecule that activate the aryl hydrocarbon receptor (AhR) signaling pathway - cell viability counter screen (AID 743086);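 note: HepG2 liver cells carrying the AhR DRE luciferase reporter; series mostly up to about 70 µM; nearly all actives have a fitted effect of over 45% in size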
Procedure, shortened: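 HepG2-AhR-luc (HG2L7.5c1) cells, 4000/well, treated 24 h at 37 C with compound; viability measured as CellTiter-Fluor fluorescence after 30 min in the same wells as the luciferase read.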

[4] = target: Peroxisome proliferator-activated receptor gamma (Homo sapiens) (UniProt P37231); assay: qHTS assay to identify small molecule agonists of the peroxisome proliferator-activated receptor gamma (PPARg) signaling pathway (AID 743094; active = well fitted activation curve with a large enough effect in the signal ratio in the repeat runs, not every such curve was filed as active; the % refers to the signal ratio)
Procedure, shortened: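 Cells from the PPARg UAS-bla HEK293H line are plated and incubated 5 h at 37C. Compounds in DMSO are pinned in and left 17 h at 37C. LiveBLAzer B/G substrate is then added for 1 h at room temperature before fluorescence is measured.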

[5] = target: Peroxisome proliferator-activated receptor gamma (Homo sapiens) (UniProt P37231); assay: qHTS assay to identify small molecule antagonists of the peroxisome proliferator-activated receptor gamma (PPARg) signaling pathway (AID 743191; calls by dose curve; note: series mostly up to about 63 µM; nearly all actives have a fitted effect of over 30% in size)
Procedure, shortened: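 GeneBLAzer PPARg UAS-bla HEK293H cells, 5 h post-plating, exposed to compounds 17 h at 37C. LiveBLAzer B/G FRET substrate added for 1 h at room temperature; beta-lactamase reporter read by fluorescence intensity.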

[6] = qHTS assay to identify small molecule antagonists of the peroxisome proliferator-activated receptor gamma (PPARg) signaling pathway - cell viability counter screen (AID 743194); note: nearly all actives have a fitted effect of over 55% in size
Procedure, shortened: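 Cytotoxicity counter screen in PPARg-bla HEK293H cells, same wells as reporter assay. Compounds plus 50 nM rosiglitazone (final) for 17 h at 37 C, then viability read by CellTiter-Glo luminescence.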

[7] = qHTS assay for small molecule agonists of the antioxidant response element (ARE) signaling pathway (AID 743202; active = well fitted activation curve with a large enough effect in the signal ratio in the repeat runs, not every such curve was filed as active; the % refers to the signal ratio)
Procedure, shortened: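 HepG2 ARE-bla cells; 16 h treatment at 37 C; FRET-based beta-lactamase fluorescence read after 2 h substrate incubation at room temperature.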

[8] = qHTS assay for small molecule agonists of the antioxidant response element (ARE) signaling pathway - cell viability counter screen (AID 743203; calls by dose curve; note: nearly all actives have a fitted effect of over 55% in size)
Procedure, shortened: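 Cytotoxicity was tested in parallel with the ARE reporter screen. ARE-bla HepG2 cells were exposed to compounds for 16 hrs, and viability was taken from CellTiter-Glo luminescence.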

[9] = qHTS assay to identify small molecule agonists of the peroxisome proliferator-activated receptor delta (PPARd) signaling pathway - cell viability counter screen (AID 743211); note: nearly all actives have a fitted effect of over 55% in size
Procedure, shortened: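 HEK293H PPARd-bla, 3000 cells/well; 5 h preincubation 37C/5% CO2; cpd in DMSO, 17 h 37C; B/G FRET substrate 2 h RT; CellTiter-Glo 30 min RT, luminescence.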

[10] = target: Peroxisome proliferator-activated receptor delta (Homo sapiens) (UniProt Q03181); assay: qHTS assay to identify small molecule agonists of the peroxisome proliferator-activated receptor delta (PPARd) signaling pathway (AID 743212; calls by dose curve)
Procedure, shortened: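 Tox21 library screened in GeneBLAzer PPARd UAS-bla HEK293H cells. After compound treatment at 37 C, a FRET-based beta-lactamase substrate was applied for 2 h and fluorescence recorded.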

[11] = qHTS assay to identify small molecule antagonists of the peroxisome proliferator-activated receptor delta (PPARd) signaling pathway - cell viability counter screen (AID 743213); note: nearly all actives have a fitted effect of over 50% in size
Procedure, shortened: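 Same-well viability: cells pre-incubated 5 h, dosed with compound plus 300 nM L165041, kept 17 h at 37 C, FRET substrate 2 h RT, then CellTiter-Glo 30 min RT and luminescence.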

[12] = target: Peroxisome proliferator-activated receptor delta (Homo sapiens) (UniProt Q03181); assay: qHTS assay to identify small molecule antagonists of the peroxisome proliferator-activated receptor delta (PPARd) signaling pathway (AID 743215; active = well fitted inhibition curve with a large enough effect in the signal ratio in the repeat runs, not every such curve was filed as active; the % refers to the signal ratio;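 note: cells stimulated with agonist L165041 at 300 nM final during compound exposure; series mostly up to about 62 µM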)
Procedure, shortened: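 Cells: HEK293H with a UAS-driven beta-lactamase reporter responsive to PPARd. Compounds were co-added with L165041 (300 nM, final) and incubated 17 h at 37 C before a 2 h room-temperature FRET substrate step and fluorescence reading.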

[13] = qHTS assay to identify small molecule antagonists of the farnesoid-X-receptor (FXR) signaling pathway - cell viability counter screen (AID 743221; active = well fitted cell-killing curve with a large enough effect in the repeat runs, not every such curve was filed as active; note: nearly all actives have a fitted effect of over 50% in size)
Procedure, shortened: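 Luminescence from CellTiter-Glo measures cytotoxicity in GeneBLAzer FXR-UAS-bla HEK 293T cells. Cells were exposed to compounds with 50 uM chenodeoxycholic acid (final) for 16 h at 37 C, in wells also used for the reporter readout.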

[14] = target: Vitamin D3 receptor (Homo sapiens) (UniProt P11473); assay: qHTS assay to identify small molecule agonists of the vitamin D receptor (VDR) signaling pathway (AID 743222; calls by dose curve)
Procedure, shortened: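 Cells carrying a VDR-driven beta-lactamase reporter are seeded at 2,000 per well and rested 4 h. Compounds in DMSO are added for 16 h at 37C, and FRET substrate fluorescence is measured after 2 h at room temperature.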

[15] = target: Vitamin D3 receptor (Homo sapiens) (UniProt P11473); assay: qHTS assay to identify small molecule antagonists of the vitamin D receptor (VDR) signaling pathway (AID 743223; active = well fitted inhibition curve with a large enough effect in the signal ratio in the repeat runs, not every such curve was filed as active; the % refers to the signal ratio)
Procedure, shortened: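 Antagonist mode uses 1alpha,25-dihydroxyvitamin D3 at 3 nM final as stimulus. VDR-bla cells receive compounds in DMSO, incubate 16 h at 37C, then a beta-lactamase FRET substrate for 2 h at room temperature before fluorescence measurement.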

[16] = qHTS assay for small molecule activators of the heat shock response signaling pathway - cell viability counter screen (AID 743209); note: nearly all actives have a fitted effect of over 50% in size
Procedure, shortened: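 Cytotoxicity counter screen run in parallel with the HSE beta-lactamase reporter, using the same wells. HeLa HSE-bla cells received compound for 5 h at 37 C; ATP-based CellTiter-Glo luminescence was measured after 30 min at room temperature.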

[17] = qHTS assay for small molecule activators of the heat shock response signaling pathway (AID 743210; active = well fitted activation curve with a large enough effect in the signal ratio in the repeat runs, with a control signal flat, not every such curve was filed as active; the % refers to the signal ratio;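 note: HeLa cells with beta-lactamase reporter driven by heat shock elements; series mostly up to about 63 µM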)
Procedure, shortened: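 Following overnight attachment, HSE-bla HeLa cells received test compounds for 5 h at 37 C; beta-lactamase activity was then detected via FRET substrate fluorescence.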

[18] = target: Bile acid receptor (Homo sapiens) (UniProt Q96RI1); assay: qHTS assay to identify small molecule antagonists of the farnesoid-X-receptor (FXR) signaling pathway (AID 743217; active = well fitted inhibition curve with a large enough effect in the signal ratio in the repeat runs, not every such curve was filed as active; the % refers to the signal ratio)
Procedure, shortened: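 Cells carrying a UAS-driven beta-lactamase reporter (GeneBLAzer FXR-UAS-bla HEK 293T) were plated and rested 5 h at 37 °C. Compounds in DMSO were added alongside chenodeoxycholic acid agonist at 50 uM final and left 16 h at 37 °C before FRET substrate readout.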

[19] = qHTS assay to identify small molecule agonists of the farnesoid-X-receptor (FXR) signaling pathway - cell viability counter screen (AID 743218); note: nearly all actives have a fitted effect of over 45% in size
Procedure, shortened: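 Cells were seeded, left 5 h at 37 C and 5% CO2, then dosed with compound in DMSO for 16 h. After the beta-lactamase FRET read, CellTiter-Glo was added and luminescence measured 30 min later.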

[20] = target: Bile acid receptor (Homo sapiens) (UniProt Q96RI1); assay: qHTS assay to identify small molecule agonists of the farnesoid-X-receptor (FXR) signaling pathway (AID 743220; active = well fitted activation curve with a large enough effect in the signal ratio in the repeat runs, not every such curve was filed as active; the % refers to the signal ratio)
Procedure, shortened: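 FXR-UAS-bla HEK 293T cells carrying a UAS-driven beta-lactamase reporter were plated for 5 h at 37C/5% CO2, then exposed to DMSO-dissolved Tox21 10K compounds for 16 h at 37C. A LiveBLAzer B/G FRET substrate was loaded for 2 h at room temperature before fluorescence reading.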

Chain of Peroxisome proliferator-activated receptor delta (Homo sapiens) (Q03181 whole entry, looked up): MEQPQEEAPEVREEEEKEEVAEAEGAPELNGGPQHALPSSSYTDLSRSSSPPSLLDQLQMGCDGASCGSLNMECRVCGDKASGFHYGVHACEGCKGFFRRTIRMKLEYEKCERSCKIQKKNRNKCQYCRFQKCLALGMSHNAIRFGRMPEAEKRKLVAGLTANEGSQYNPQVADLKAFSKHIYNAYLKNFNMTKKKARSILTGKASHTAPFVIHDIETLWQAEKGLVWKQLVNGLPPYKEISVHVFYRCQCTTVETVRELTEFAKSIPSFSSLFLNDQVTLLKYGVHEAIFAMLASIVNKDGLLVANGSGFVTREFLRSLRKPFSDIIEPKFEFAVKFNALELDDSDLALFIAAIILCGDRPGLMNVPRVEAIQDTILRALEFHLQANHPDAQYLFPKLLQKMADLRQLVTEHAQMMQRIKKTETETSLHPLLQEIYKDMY
Chain of Bile acid receptor (Homo sapiens) (Q96RI1 whole entry, looked up): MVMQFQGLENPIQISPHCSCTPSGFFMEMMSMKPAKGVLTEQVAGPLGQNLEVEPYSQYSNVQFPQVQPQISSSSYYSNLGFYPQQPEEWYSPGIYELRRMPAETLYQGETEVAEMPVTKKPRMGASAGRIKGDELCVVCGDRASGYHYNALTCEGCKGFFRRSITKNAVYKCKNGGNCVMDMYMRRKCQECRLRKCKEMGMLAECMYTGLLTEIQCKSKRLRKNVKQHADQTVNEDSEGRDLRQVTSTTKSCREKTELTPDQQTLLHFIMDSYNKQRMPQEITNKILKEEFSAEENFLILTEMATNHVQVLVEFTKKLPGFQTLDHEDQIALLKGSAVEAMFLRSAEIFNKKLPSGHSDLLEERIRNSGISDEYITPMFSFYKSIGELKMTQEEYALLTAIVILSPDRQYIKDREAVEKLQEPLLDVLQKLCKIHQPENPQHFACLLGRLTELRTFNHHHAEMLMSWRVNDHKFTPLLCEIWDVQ
Chain of Peroxisome proliferator-activated receptor gamma (Homo sapiens) (P37231 whole entry, looked up): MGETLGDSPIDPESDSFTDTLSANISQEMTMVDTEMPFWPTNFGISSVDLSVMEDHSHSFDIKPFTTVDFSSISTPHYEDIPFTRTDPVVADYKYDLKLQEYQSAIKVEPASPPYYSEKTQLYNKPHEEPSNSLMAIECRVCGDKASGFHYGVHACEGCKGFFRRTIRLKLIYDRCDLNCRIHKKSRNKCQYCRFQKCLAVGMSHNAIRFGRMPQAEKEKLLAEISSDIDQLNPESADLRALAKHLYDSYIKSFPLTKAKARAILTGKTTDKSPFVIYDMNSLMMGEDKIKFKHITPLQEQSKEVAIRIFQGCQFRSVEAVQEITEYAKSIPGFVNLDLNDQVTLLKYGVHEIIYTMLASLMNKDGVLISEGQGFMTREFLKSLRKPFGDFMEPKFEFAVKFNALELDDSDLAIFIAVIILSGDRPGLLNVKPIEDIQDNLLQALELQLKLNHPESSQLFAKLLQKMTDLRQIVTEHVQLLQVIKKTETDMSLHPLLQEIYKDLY
Chain of Vitamin D3 receptor (Homo sapiens) (P11473 whole entry, looked up): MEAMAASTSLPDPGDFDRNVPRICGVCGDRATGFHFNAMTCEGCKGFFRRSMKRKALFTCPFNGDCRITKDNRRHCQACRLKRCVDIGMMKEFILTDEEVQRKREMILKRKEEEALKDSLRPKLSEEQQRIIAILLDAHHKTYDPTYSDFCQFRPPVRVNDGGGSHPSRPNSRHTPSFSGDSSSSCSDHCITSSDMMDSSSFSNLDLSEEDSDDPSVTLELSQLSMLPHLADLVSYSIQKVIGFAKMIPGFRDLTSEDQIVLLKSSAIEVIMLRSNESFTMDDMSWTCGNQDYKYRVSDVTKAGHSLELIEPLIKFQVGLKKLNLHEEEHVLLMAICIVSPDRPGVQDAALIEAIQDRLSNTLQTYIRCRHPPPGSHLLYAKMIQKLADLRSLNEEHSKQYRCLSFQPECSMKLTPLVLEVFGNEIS
Chain of Aryl hydrocarbon receptor (Homo sapiens) (P35869 whole entry, looked up): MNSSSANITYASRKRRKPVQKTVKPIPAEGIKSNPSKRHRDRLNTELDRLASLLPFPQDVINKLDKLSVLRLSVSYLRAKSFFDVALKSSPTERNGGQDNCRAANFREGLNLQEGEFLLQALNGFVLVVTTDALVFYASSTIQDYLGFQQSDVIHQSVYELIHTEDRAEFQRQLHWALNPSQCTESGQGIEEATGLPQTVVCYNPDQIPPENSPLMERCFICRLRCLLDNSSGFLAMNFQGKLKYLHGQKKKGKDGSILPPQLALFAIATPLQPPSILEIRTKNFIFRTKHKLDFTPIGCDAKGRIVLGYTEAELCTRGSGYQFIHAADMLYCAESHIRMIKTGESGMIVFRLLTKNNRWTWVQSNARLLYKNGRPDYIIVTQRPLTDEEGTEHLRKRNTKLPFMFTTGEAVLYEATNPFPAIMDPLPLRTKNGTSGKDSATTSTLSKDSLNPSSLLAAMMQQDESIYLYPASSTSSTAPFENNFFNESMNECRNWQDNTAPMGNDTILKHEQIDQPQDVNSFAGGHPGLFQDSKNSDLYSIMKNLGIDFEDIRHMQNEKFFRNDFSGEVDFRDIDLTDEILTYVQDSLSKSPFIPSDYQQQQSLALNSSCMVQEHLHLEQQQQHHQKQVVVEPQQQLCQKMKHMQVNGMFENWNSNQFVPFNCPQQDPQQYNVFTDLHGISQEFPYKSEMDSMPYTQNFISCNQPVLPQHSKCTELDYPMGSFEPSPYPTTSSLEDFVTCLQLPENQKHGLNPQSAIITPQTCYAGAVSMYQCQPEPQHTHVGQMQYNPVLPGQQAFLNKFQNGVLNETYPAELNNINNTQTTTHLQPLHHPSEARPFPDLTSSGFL

Compound	Potency [1]	Potency [2]	Potency [3]	Potency [4]	Potency [5]	outcome [6]	Potency [7]	outcome [8]	outcome [9]	outcome [10]	outcome [11]	outcome [12]	outcome [13]	outcome [14]	outcome [15]	outcome [16]	outcome [17]	outcome [18]	outcome [19]	outcome [20]
CCCC[N+](C)(CCCC)CCCC	inactive	inactive	inactive	inactive	inactive	inactive	inactive	inactive	inactive	inactive	inactive	inactive	inactive	inactive	inactive					
CC(=O)Nc1ccc(OCC(O)CNC(C)C)cc1 (configuration not stated)	inactive	inactive	inactive	inactive	inactive	inactive	inactive	inactive	inactive	inactive	inactive	inactive	inactive	inactive	inactive	inactive	inactive	inactive	inactive	inactive
NC(CCC(=O)O)C(=O)O (configuration not stated)	inactive	inactive	inactive	inactive	inactive	inactive	inactive	inactive	inactive	inactive	inactive	inactive	inactive	inactive		inactive			inactive	
NS(=O)(=O)Cc1noc2ccccc12	inactive	inactive	inactive	inactive	inactive	inactive	inactive	inactive	inactive		inactive		inactive			inactive	inactive	inactive	inactive	inactive
CCOC(=O)OC(C)OC1=C(C(=O)Nc2ccccn2)N(C)S(=O)(=O)c2ccccc21 (configuration not stated)	inactive	inactive	inactive	inactive	inactive	inactive	inactive	inactive	inactive	inactive	inactive	inactive	inactive	inactive			inactive		inactive	
CC1=CC(=O)[C@H]2C[C@@H]1C2(C)C	inactive	inactive	inactive	inactive	inactive	inactive	inactive	inactive	inactive	inactive	inactive	inactive	inactive	inactive	inactive	inactive	inactive	inactive	inactive	inactive
O=Cc1cccc(Br)c1	inactive	inactive	inactive	inactive	inactive	inactive		inactive	inactive	inactive	inactive	inactive	inactive	inactive	inactive	inactive	inactive	inactive	inactive	inactive
COC(=O)Nc1ccc(Cl)c(Cl)c1	inactive	60.8 µM (active)	inactive	inactive	inactive	inactive	inactive	inactive	inactive	inactive	inactive	inactive	inactive	inactive		inactive	inactive	inactive		inactive
CCOC(=O)c1cnc2c(cnn2CC)c1NN=C(C)C	inactive	29.8 µM (active)	inactive	inactive	inactive	inactive	inactive	inactive	inactive	inactive	inactive			inactive	inactive	inactive	inactive		inactive	
CC(N)C12CC3CC(CC(C3)C1)C2 (configuration not stated)	inactive	inactive	inactive	inactive	inactive	inactive	inactive	inactive	inactive	inactive		inactive	inactive	inactive		inactive	inactive		inactive	inactive
CC(=O)Oc1cccc(C)c1	inactive	inactive	inactive	inactive	inactive	inactive	inactive	inactive	inactive	inactive	inactive	inactive	inactive			inactive	inactive		inactive	
CC(=O)C1CCCCC1=O (configuration not stated)	inactive	inactive	inactive	inactive	inactive	inactive	inactive	inactive	inactive	inactive	inactive	inactive	inactive	inactive	inactive		inactive		inactive	inactive
CC1=CCC(O)(C(C)C)CC1 (configuration not stated)	inactive	inactive	inactive	inactive	inactive	inactive	inactive		inactive	inactive		inactive	inactive	inactive		inactive	inactive		inactive	
CN(C)C(=O)Oc1ccc[n+](C)c1	inactive	inactive	inactive	inactive	inactive	inactive	inactive	inactive	inactive	inactive			inactive			inactive	inactive		inactive	
CCOC(=O)COc1cc(-n2ncc(C(F)(F)F)c(C)c2=O)c(F)cc1Cl	inactive	inactive	inactive	inactive	inactive	inactive	inactive	inactive	inactive	inactive	inactive	inactive		inactive		inactive	inactive		inactive	
CC[C@H]1OC(=O)[C@H](C)[C@@H](O[C@H]2C[C@@](C)(OC)[C@@H](O)[C@H](C)O2)[C@H](C)[C@@H](O[C@@H]2O[C@H](C)C[C@H](N(C)C)[C@H]2O)[C@](C)(OC)C[C@@H](C)C(=O)[C@H](C)[C@@H](O)[C@]1(C)O	inactive	inactive	inactive	inactive	inactive	inactive	inactive	inactive	inactive	inactive	inactive	inactive	inactive			inactive	inactive			

Reference: PubChem BioAssay (Tox21)
